In PubChem BioAssay (Tox21) one finds Potency and outcome data, which are given here for seven compounds.

Structures are written as SMILES. Values without a mark were called inactive. Results filed as inconclusive are left out. Activity calls are given as the source filed them. Unless noted, calls come from the whole dose curve.

A short description of assay [1]: Nuclear factor erythroid 2-related factor 2/antioxidant responsive element (Nrf2/ARE) small molecule agonists: qHTS cell viability counter screen in human keratinocytes (AID 1919968; active = well fitted curve in the direction sought with a large enough effect in the repeat runs; an effect the other way counts as inactive or inconclusive; note: nearly all actives have a fitted effect of over 55% in size). In outline: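 Seed 1,500 KeratinoSens cells per well, then incubate 5 h at 37 C/5% CO2. Add compounds in DMSO and incubate 23 h. Add CellTiter-Fluor, wait 1 h and read fluorescence.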
(In general: Quantitative high-throughput screening tests each substance at several concentrations.)

Assay [2] can be described thus: Nuclear factor erythroid 2-related factor 2/antioxidant responsive element (Nrf2/ARE) small molecule agonists: luciferase reporter gene qHTS assay in human keratinocytes (AID 1919969). Note: nearly all actives have a fitted effect of over 35% in size. Note: potency is the fitted concentration of half-maximal effect.
Assay [3] addresses Gonadotropin-releasing hormone receptor (Homo sapiens) (UniProt P30968). The experiment in a line: Human gonadotropin-releasing hormone receptor (GnRHR) small molecule agonists, calcium flux assay in GnRHR-HEK293 cells (AID 1920063). Note: nearly all actives have a fitted effect of over 35% in size. In outline:
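Cells: HEK293 stably expressing human GnRHR. Steps: overnight (18 h) culture, 1 h calcium dye loading at 37 C, compound addition, kinetic fluorescence read at 480/540 nm. Each compound tested at 15 concentrations in triplicate.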
Background: Calcium flux is commonly read through the fluorescence of an indicator in the cells.

For assay [4], the target named is KiSS-1 receptor (Homo sapiens) (UniProt Q969F8). Briefly: Human kisspeptin (KISS1R) small molecule agonists, calcium flux assay in KISS1R-HEK293 cells (AID 1920064; active = well fitted curve in the direction sought with a large enough effect in the repeat runs; an effect the other way counts as inactive or inconclusive). In outline:
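Cells plated and incubated 18 h; dye added, 1 h at 37 C; compounds in DMSO pinned in; signal read at 480/540 nm every second for 3 min. Each compound tested at 15 concentrations in triplicate.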

Assay [5] in a line: G protein-coupled receptor (GPCR) small molecule agonists, calcium flux assay: HEK293 wild type cell line counter screen (AID 1920065). In outline:
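Counter-screen of the Tox21 10K library for non-specific calcium release: dye-loaded cells received compounds in DMSO and were monitored by kinetic fluorescence (480/540 nm, 3 min). Fifteen concentrations, run in triplicate.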

The nature of assay [6]: p53 small molecule agonists, cell-based qHTS assay with human liver microsomes (AID 1963577).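 Note: p53 response element beta-lactamase reporter cells with liver microsomes plus NADPH.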 In outline: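 Reporter activation was measured by LiveBLAzer fluorescence intensity in p53RE-bla cells, which had been exposed to compounds for 16 h at 37 C alongside 0.5 mg/mL human liver microsomes and 0.5 mg/mL NADPH (final concentrations).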
Assay [7] is described as follows: p53 small molecule agonists, cell-based qHTS assay with rat liver microsomes (AID 1963578). In outline: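 Compound in DMSO added to p53RE-bla cells 5 h post-plating; rat microsomes/NADPH 0.5 mg/mL final; 16 h, 37 C; LiveBLAzer 2 h RT.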
The nature of assay [8]: p53 small molecule agonists, cell-based qHTS assay with human liver microsomes: qHTS cell viability counter screen (AID 1963579). Note: nearly all actives have a fitted effect of over 45% in size. An outline of the steps:
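HLM-supplemented (0.5 mg/mL final) and NADPH-supplemented (0.5 mg/mL final) p53RE-bla cultures, 4,000 cells per well, were dosed with compounds in DMSO for 16 h at 37 C; luminescent ATP detection (CellTiter-Glo, 30 min, room temperature) quantified surviving cells.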

Assay [9] can be described thus: p53 small molecule agonists, cell-based qHTS assay with rat liver microsomes: qHTS cell viability counter screen (AID 1963580). Note: nearly all actives have a fitted effect of over 45% in size. An outline of the steps: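 Viability is assessed in parallel with the p53 reporter read: HCT-116 p53RE-bla cells receive compounds plus rat microsomes and NADPH (0.5 mg/mL final apiece), incubate 16 h at 37 C, and then CellTiter-Glo luminescence is recorded.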

Assay [10] can be described thus: p53 small molecule agonists, cell-based qHTS assay: qHTS cell viability counter screen (AID 1963581). Note: nearly all actives have a fitted effect of over 45% in size. In outline:
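Cells: HCT-116 with p53 response element-driven beta-lactamase. Treatment: 16 h, 37 C, compounds in DMSO. Read: CellTiter-Glo luminescence after 30 min RT.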

A short description of assay [11]: p53 small molecule agonists, cell-based qHTS assay (AID 1963582; active = well fitted activation curve with a large enough effect in the signal ratio in the repeat runs, not every such curve was filed as active; the % refers to the signal ratio). In outline:
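Quantitative HTS in p53RE-bla cells: after a 5 h settling period, compounds delivered in DMSO were left on cells for 16 h at 37 C, and reporter induction was measured as fluorescence following 2 h substrate loading.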

The nature of assay [12]: cAMP Responsive Elements (CRE) small molecule agonists, cell-based qHTS assay (AID 1963590). In outline:
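Agonist mode qHTS in CRE-bla HEK 293T cells: compounds dosed from DMSO for 3 h at 37 C/5% CO2, followed by LiveBLAzer B/G FRET substrate for 2 h at room temperature.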

Assay [13] in a line: cAMP Responsive Elements (CRE) small molecule antagonists, cell-based qHTS assay (AID 1963591; active = well fitted inhibition curve with a large enough effect in the signal ratio in the repeat runs, not every such curve was filed as active; the % refers to the signal ratio). An outline of the steps: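 Antagonist mode: test compounds are co-incubated with the adenylyl cyclase activator NKH477 (0.25 uM final) on CRE-bla HEK293T cells for 3 h at 37 °C, followed by LiveBLAzer substrate loading.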
The target in assay [14] is Beta-2 adrenergic receptor (Homo sapiens) (UniProt P07550). The experiment in a line: Adrenergic beta2 receptor (ADRB2) small molecule antagonists, cell-based qHTS assay (AID 1963592). Note: series mostly up to about 92 µM; nearly all actives have a fitted effect of over 50% in size. In outline: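 Cells (CHO, stable ADRB2 overexpression) incubated 18-20hr at 37C; compounds added from DMSO; agonist mix (1nM isoproterenol, 100uM IBMX, 25uM Ro-20-1724) added; 0.5hr RT; d2-cAMP and anti-cAMP-cryptate added; 1hr RT; 665/615 nm read.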
Beta-2 adrenergic receptor (Homo sapiens), sequence (P07550 whole entry, looked up): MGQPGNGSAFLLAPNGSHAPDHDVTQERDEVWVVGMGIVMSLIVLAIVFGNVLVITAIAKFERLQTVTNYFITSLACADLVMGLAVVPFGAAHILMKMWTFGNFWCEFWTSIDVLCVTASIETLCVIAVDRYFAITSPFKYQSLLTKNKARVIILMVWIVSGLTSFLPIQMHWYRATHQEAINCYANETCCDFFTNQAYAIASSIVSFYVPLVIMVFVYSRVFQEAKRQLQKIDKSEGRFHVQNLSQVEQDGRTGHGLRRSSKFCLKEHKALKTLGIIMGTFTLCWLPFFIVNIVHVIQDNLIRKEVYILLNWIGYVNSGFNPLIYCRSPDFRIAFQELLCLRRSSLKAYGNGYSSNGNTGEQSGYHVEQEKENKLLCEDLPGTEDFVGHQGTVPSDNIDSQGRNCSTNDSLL

Assay [15] deals with D(2) dopamine receptor (Homo sapiens) (UniProt P14416). The experiment in a line: Dopamine D2 receptor (DRD2) small molecule agonists, cell-based qHTS assay (AID 1963594). Note: nearly all actives have a fitted effect of over 35% in size. In outline:
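HEK293 cells stably expressing human DRD2, pre-treated with PDE inhibitor Ro20-1724 (0.1 mM final) and compound 10 min at room temperature, then stimulated with NKH477 (200nM […]) for 30 min. cAMP read by HTRF (665/620 nm).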

Assay [16] shares this target. The experiment in a line: Dopamine D2 receptor (DRD2) small molecule antagonists, cell-based qHTS assay (AID 1963595; active = well fitted inhibition curve with a large enough effect in the signal ratio in the repeat runs, with a control signal flat; the % refers to the signal ratio; note: potency is the fitted concentration of half-maximal effect). In outline:
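Antagonist mode in DRD2-HEK293 cells: after compound addition with 0.1 mM Ro20-1724, cells received quinpirole (12 nM) and NKH477 (200 nM) for 30 min at room temperature; HTRF cAMP read after 1 h detection.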

Assay [17] has as its target Muscarinic acetylcholine receptor M1 (Homo sapiens) (UniProt P11229). The experiment in a line: Cholinergic receptor muscarinic 1 (CHRM1) small molecule antagonists, cell-based qHTS assay (AID 1963588). Note: nearly all actives have a fitted effect of over 40% in size. An outline of the steps:
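CHRM1-CHO calcium-flux assay, antagonist mode. Cells were seeded 18 h, dye-loaded 1 h at 37 C and given compound for 5 min at RT, then acetylcholine was added at 50nM. FDSS fluorescence was read 3 min; 15 concentrations, three runs.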

Assay [18] has the same target. Briefly: Cholinergic receptor muscarinic 1 (CHRM1) small molecule agonists, cell-based qHTS assay (AID 1963589). Note: nearly all actives have a fitted effect of over 35% in size. An outline of the steps: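 Agonist-mode qHTS in CHO cells stably carrying human muscarinic M1. Intracellular calcium is tracked by fluorescence every second after compound transfer; each compound runs at 15 concentrations in three independent runs.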
The target of assay [19] is Beta-2 adrenergic receptor (Homo sapiens) (UniProt P07550). Briefly: Adrenergic beta2 receptor (ADRB2) small molecule agonists, cell-based qHTS assay (AID 1963593).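 Note: CHO cells stably overexpressing human ADRB2.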 In outline:
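CHO cells stably over-expressing ADRB2 were plated overnight at 37C, then dosed with compounds plus a stimulation mix containing 100uM IBMX and 25uM Ro-20-1724 for 0.5hr at room temperature. cAMP was measured by HTRF competition, 1hr.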

KiSS-1 receptor (Homo sapiens), sequence (Q969F8 whole entry, looked up): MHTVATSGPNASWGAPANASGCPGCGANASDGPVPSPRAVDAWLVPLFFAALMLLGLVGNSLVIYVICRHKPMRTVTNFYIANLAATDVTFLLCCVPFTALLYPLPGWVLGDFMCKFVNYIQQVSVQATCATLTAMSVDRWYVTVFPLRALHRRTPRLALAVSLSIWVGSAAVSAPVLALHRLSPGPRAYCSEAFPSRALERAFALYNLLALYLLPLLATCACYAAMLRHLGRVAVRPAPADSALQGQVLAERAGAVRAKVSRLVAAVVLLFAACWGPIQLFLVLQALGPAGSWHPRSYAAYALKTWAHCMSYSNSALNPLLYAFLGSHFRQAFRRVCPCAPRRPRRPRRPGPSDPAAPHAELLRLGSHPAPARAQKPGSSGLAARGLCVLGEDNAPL
D(2) dopamine receptor (Homo sapiens), sequence (P14416 whole entry, looked up): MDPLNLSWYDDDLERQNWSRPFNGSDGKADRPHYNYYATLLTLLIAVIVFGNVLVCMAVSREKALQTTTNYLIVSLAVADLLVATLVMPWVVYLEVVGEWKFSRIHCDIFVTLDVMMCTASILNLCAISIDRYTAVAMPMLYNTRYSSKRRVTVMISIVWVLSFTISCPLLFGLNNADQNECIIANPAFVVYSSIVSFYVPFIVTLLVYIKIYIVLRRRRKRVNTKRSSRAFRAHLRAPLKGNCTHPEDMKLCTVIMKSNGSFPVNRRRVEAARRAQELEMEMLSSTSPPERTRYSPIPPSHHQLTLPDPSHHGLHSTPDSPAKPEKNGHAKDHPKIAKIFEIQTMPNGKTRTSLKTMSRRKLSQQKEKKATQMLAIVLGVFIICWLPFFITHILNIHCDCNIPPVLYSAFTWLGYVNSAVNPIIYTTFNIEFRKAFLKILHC
Gonadotropin-releasing hormone receptor (Homo sapiens), sequence (P30968 whole entry, looked up): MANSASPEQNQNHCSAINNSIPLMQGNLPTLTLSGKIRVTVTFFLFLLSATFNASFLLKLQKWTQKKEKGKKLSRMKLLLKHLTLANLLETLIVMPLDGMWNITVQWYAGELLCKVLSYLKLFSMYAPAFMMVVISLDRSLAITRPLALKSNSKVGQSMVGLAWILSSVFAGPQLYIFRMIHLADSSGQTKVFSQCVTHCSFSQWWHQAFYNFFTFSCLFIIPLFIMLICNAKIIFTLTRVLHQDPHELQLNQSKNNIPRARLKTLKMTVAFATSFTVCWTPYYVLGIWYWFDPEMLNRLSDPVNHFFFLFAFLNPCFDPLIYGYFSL
Muscarinic acetylcholine receptor M1 (Homo sapiens), sequence (P11229 whole entry, looked up): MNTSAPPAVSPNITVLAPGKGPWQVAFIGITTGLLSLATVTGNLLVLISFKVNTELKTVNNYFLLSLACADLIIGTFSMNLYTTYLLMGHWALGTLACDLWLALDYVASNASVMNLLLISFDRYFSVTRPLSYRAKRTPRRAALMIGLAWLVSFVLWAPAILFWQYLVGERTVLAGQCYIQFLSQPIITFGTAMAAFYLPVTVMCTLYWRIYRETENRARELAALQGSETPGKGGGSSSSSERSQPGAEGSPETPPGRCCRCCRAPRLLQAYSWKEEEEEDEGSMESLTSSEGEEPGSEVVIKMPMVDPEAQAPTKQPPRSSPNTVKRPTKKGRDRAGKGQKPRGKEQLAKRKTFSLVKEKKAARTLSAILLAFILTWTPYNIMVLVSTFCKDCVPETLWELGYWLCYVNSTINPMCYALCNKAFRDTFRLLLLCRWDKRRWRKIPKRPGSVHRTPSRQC

Take `O=c1[nH]c(=O)n([C@H]2C[C@H](O)[C@@H](CO)O2)cc1I`: the Potency entry in [1], in [2], in [3], in [6], in assay [7] and in assay [8] was “inactive” each time. For the same compound, the Potency entry in [9], in [10], in assay [11], in assay [12], in assay [13] and in assay [14] was “inactive” throughout. Besides, the Potency entry in assay [15] and in [16] was “inactive” each time. For the same compound, the result in assay [4] and in assay [5] was inactive.
Turning to `Cc1ccc2c(c1)C(=O)c1ccccc1C2=O`, the Potency entry in [1], in assay [3], in assay [6], in assay [7], in assay [8] and in assay [9] was “inactive” in each case. The Potency result in [10], in assay [11], in assay [17], in [18], in [14] and in [19] was “inactive” throughout. The Potency result in [15] and in assay [16] was “inactive” throughout. For the same compound, the Potency in assay [2] is 2.72 µM (active). The outcome in assay [4] and in assay [5] was inactive.
For `CCOC(=O)[C@H](CCc1ccccc1)N[C@@H](C)C(=O)N1[C@H](C(=O)O)C[C@@H]2CCC[C@@H]21`, the Potency result in [1], in [2], in [3], in assay [6], in [7] and in [8] was “inactive” each time. The Potency entry in [9], in assay [10], in assay [11], in [12], in [13] and in assay [15] was “inactive” each time. Besides, the Potency result in [16] was “inactive”. In addition, the result in assay [4] and in assay [5] was inactive.
For the compound `CCn1cc(C(=O)O)c(=O)c2cc(F)c(N3CCNC(C)C3)c(F)c21` (stereo not drawn), the Potency result in assay [1], in assay [2], in assay [3], in assay [6], in [7] and in [8] was “inactive” throughout. Besides, the Potency result in assay [9], in assay [10], in assay [11], in assay [13], in assay [14] and in [19] was “inactive” throughout. Further, the Potency entry in assay [16] was “inactive”. Moreover, the outcome in assay [4] and in assay [5] was inactive.
As to `COC(=O)[C@@H]1[C@H]2C[C@H]3c4[nH]c5ccccc5c4CCN3C[C@@H]2CC[C@@H]1O`, the Potency entry in assay [1], in [2], in assay [3], in assay [6], in assay [7] and in assay [8] was “inactive” throughout. Also, the Potency entry in [9], in assay [10], in assay [11], in [12], in assay [13] and in assay [19] was “inactive” each time. Also, in [15], the Potency result was “inactive”. In addition, the result in assay [4] and in assay [5] was inactive. Further, the Potency in assay [16] is 23.7 µM (active).
`CCc1ccc(C(=O)C(C)CN2CCCCC2)cc1` (stereo not drawn): the Potency entry in assay [1], in assay [2], in assay [3], in assay [6], in [7] and in assay [8] was “inactive” each time. Further, the Potency result in assay [9], in [10], in [11], in assay [14], in assay [19] and in assay [15] was “inactive” in each case. Further, the outcome in assay [4] and in [5] was inactive.
With `CCCCN1CCCC[C@H]1C(=O)Nc1c(C)cccc1C`, the Potency entry in assay [1], in [2], in assay [3], in [6], in assay [7] and in [8] was “inactive” in each case. Further, the Potency entry in assay [9], in assay [10], in [11], in assay [14], in assay [19] and in assay [15] was “inactive” in each case. Moreover, in assay [16], the Potency entry was “inactive”. Further, the outcome in assay [4] and in assay [5] was inactive.
